# PLCg1 inh: PLC-gamma1 enzyme inhibitors, primary screen, biochemical, fluorescence, purified enzyme; 1-phosphatidylinositol 4,5-bisphosphate phosphodiesterase gamma-1 (Homo sapiens), P19174; fluorogenic substrate; inhibition, % at 12.2 µM; 0.84% of 370,000 active; AID 720700, 2013
# ADAM10 inh: human ADAM10 inhibitors, primary screen, biochemical, QFRET, HTS. Disintegrin and metalloproteinase domain-containing protein 10 (Homo sapiens), O14672. recombinant ADAM10, EDANS/DABCYL FRET peptide cleavage, 3 h. inhibition, % at 7 µM. 0.62% of 370,000 active. AID 720582, 2013;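 active = inhibition above a per-campaign cutoff equal to the mean of compounds falling between control-based bounds plus 3 SD, cut at about 20% in these data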
# KLK7 zymogen act: proKLK7 zymogen activators, primary screen, biochemical, fluorescence intensity; Kallikrein-7 (Homo sapiens), P49862; purified proKLK7, EDANS-DABCYL substrate fluorescence; 100% is mature enzyme control, 0% vehicle; activation, % at 7 µM; 0.9% of 370,000 active;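 active = activation above the mean of all tested compounds plus 3 SD, computed per campaign excluding outliers beyond control limits, cut at about 13% in these data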
# PLCb3 inh: human PLC-beta3 inhibitors, primary screen, biochemical, fluorescence; 1-phosphatidylinositol 4,5-bisphosphate phosphodiesterase beta-3 (Homo sapiens), Q01970; Purified PLC-beta3, fluorogenic substrate; inhibition, % at 12.2 µM; 0.18% of 370,000 active; AID 720704, 2013; in the data active = inhibition above about 11%
# ADAM17 inh: ADAM17 inhibitors, primary screen, biochemical, QFRET | 0.83% of 370,000 active | recombinant ADAM17, EDANS/DABCYL FRET peptide cleavage | inhibition, % at 6.95 µM;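 active = inhibition above the mean of compounds lying between control limits plus 3 SD, set per campaign, cut at about 8.5% in these data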
# ADAM10 confirm: human ADAM10 inhibitors, confirmation, biochemical, QFRET, triplicate. shares compounds with ADAM10 inh. ADAM10 QFRET peptide cleavage, EDANS fluorescence. inhibition, % at 6.95 µM. 1% of 2,100 active;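 active = inhibition above about 20% chosen separately for each screening run, limit read from the data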
# ADAM17 ctr: ADAM17 inhibitors, counter-screen for ADAM10 exosite inhibitor project, biochemical, QFRET, high throughput; 0.5% of 2,100 active; inhibition, % at 6.95 µM; shares compounds with ADAM10 inh; AID 743214, 2013; ADAM17 QFRET peptide cleavage, EDANS fluorescence;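 active = mean triplicate inhibition above the solvent-only control wells' mean plus 3 SD, cut at about 12% in these data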
# ADAM10 counter: ADAM10 inhibitors, counter-screen for ADAM17 exosite inhibitor project, biochemical, FRET, human ADAM10 | inhibition, % at 6.95 µM | recombinant ADAM10, EDANS/DABCYL FRET peptide cleavage, 3 h | 47% of 2,900 active | shares compounds with ADAM17 inh;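 active = mean inhibition over the triplicate runs exceeds the activity threshold set in the earlier primary screen, cut at about 20% in these data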
# ADAM17 confirm: ADAM17 inhibitors, hit retest, confirmation, biochemical, QFRET peptide cleavage; shares compounds with ADAM17 inh; recombinant ADAM17, EDANS/DABCYL QFRET peptide cleavage; inhibition, % at 6.95 µM; 65% of 2,900 active;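 active = mean inhibition across replicates above the hit cutoff set in the primary screen, cut at about 8.5% in these data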
# PLCgamma1 ctr: PLC-gamma1 enzyme inhibitors, counter-screen for PLC-beta3 inhibitor project, biochemical, fluorescence; shares compounds with PLCg1 inh; AID 743258, 2014; inhibition, % at 12.3 µM; 3.1% of 3,300 active; purified PLC-gamma1, fluorogenic substrate
# PLCbeta3 conf: PLC-beta3 inhibitor confirmation, biochemical, fluorescence, purified enzyme. fluorogenic substrate fluorescence. shares compounds with PLCg1 inh. 1% of 3,300 active. inhibition, % at 12.3 µM; in the data active = inhibition above about 11%
# Numbers stand for hits; – = inactive; · = not tested or not shown. Compounds with a hit are over-represented: about 2.9% of the library has one in this group of screens. Cut-off read from the data, not from the text of the source, unless noted: active = inhibition above about 9.5%; inactive = the rest.
SMILES,PLCg1 inh,ADAM10 inh,KLK7 zymogen act,PLCb3 inh,ADAM17 inh,ADAM10 confirm,ADAM17 ctr,ADAM10 counter,ADAM17 confirm,PLCgamma1 ctr,PLCbeta3 conf
CCN1C(=O)C(CC(=O)Nc2ccc(OC)cc2)N(Cc2ccc(OC)c(OC)c2)C1=S (stereo not drawn),–,–,–,–,–,·,·,·,·,·,·
O=C(COC(=O)c1ccccc1C(=O)OCC(=O)NCCc1c[nH]c2ccccc12)NCCc1c[nH]c2ccccc12,9.9,24.8,–,–,9.1,–,–,27.6,10.9,9.6,–
CC(C)c1c(C(=O)N/N=C/c2c[nH]c3ccccc23)nnn1-c1nonc1N,–,–,–,–,–,·,·,·,·,·,·
COc1cc(/C=N/NC(=O)[C@H](Cc2c[nH]c3ccccc23)NC(=O)OCC(C)C)cc([N+](=O)[O-])c1O,14,32,–,–,16,–,–,–,–,–,–
COc1cc(OC)cc(-c2nnc(SCc3c(F)cccc3Cl)o2)c1,–,–,–,–,–,·,·,·,·,·,·
COc1ccccc1-c1cc(N)n(S(=O)(=O)c2cccc3nsnc23)n1,12,23,–,–,–,–,–,·,·,–,–
COc1ccc(OC)c(-c2csc(NC(=O)COC(=O)C3(C)CC3(Cl)Cl)n2)c1 (stereo not drawn),15.8,39.0,–,–,17.7,–,–,–,12.2,–,–
Cc1ccc(OCc2nnc(SCC(=O)c3ccc(-c4ccccc4)cc3)n2Cc2ccco2)cc1,–,–,–,–,–,·,·,·,·,·,·
CCN(CC)S(=O)(=O)c1cc([N+](=O)[O-])ccc1NNC(=O)Nc1ccccc1OC,10,26,–,–,10,–,–,–,–,–,–
Cc1ccc2c(c1)-n1c(nc3cc(F)ccc3c1=O)C(Cc1ccccc1)NC2=O (stereo not drawn),–,–,–,–,–,·,·,·,·,·,·
COc1ccc(NC(=S)Nc2cc(-c3ccccc3)[nH]n2)cc1Cl,12.3,32.4,–,12.2,18.5,–,–,36.1,22.4,–,–
Cc1ccccc1-c1cc(C(=O)NCc2ccc(OC(F)(F)F)cc2)n(CC2CC(c3cccnc3)=NO2)n1 (stereo not drawn),11.4,21.2,–,–,10.3,–,–,25.4,13.0,–,–
CC(=O)Nc1ccc(SC[C@H](Cc2ccccc2)N2CC[C@@H](C(C)(C)C)CCC2=O)cc1,11,36,–,–,12,–,–,22,15,–,–
O=C(COc1ccccc1)OCc1csc(Nc2ccccc2)n1,–,–,–,–,–,·,·,·,·,·,·
COc1cccc(CNC(=O)[C@@H]2CCCN2C(=O)[C@@H]2CCCN2C(=O)c2cccc3ccccc23)c1,–,–,–,–,–,·,·,·,·,·,·

# Screens: PubChem BioAssay, The Scripps Research Institute Molecular Screening Center
